# Measured values published in PubChem BioAssay (NCI).
# Where “and” joins values, the source holds several entries; their conditions need not be identical. Identical values can stand only once. Compounds without any hit were thinned out: in the full panel of roughly 83,000, 20% have a hit.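 Note: values are percent growth. 100 is the growth of untreated cells, values between 100 and 0 indicate rising inhibition; between -100 and 0 indicates cell death.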 Calls of active or inactive are those of the source. How the source made its calls: active means growth percent below 10; inactive means the rest.
# Experiments:
# Assay in all cases: NCI-60 one-dose screen, 48 h (100 = growth as untreated, 0 = no growth, -100 = all killed)
# Conditions in all cases: 10 µM unless noted
# [1] = test system: NCI-H23 lung
# [2] = test system: NCI-H226 lung
# [3] = test system: HOP-62 NSCLC
# [4] = test system: NCI-H460 lung
# [5] = test system: HOP-92 NSCLC
# [6] = test system: NCI-H522 lung
# [7] = test system: A549/ATCC NSCLC
# [8] = test system: 786-0 renal
# [9] = test system: COLO 205 colon
# [10] = test system: DU-145 prostate
# [11] = test system: K-562 leukemia
# [12] = test system: MALME-3M melanoma
# [13] = test system: MDA-MB-231 breast
# [14] = test system: RXF 393 renal
# [15] = test system: SF-268 CNS
# [16] = test system: SF-295 CNS
# [17] = test system: SF-539 CNS
# [18] = test system: UACC-257 melanoma
# [19] = test system: M14 melanoma
# [20] = test system: NCI-H322M lung
SMILES,growth [1],growth [2],growth [3],growth [4],growth [5],growth [6],growth [7],growth [8],growth [9],growth [10],growth [11],growth [12],growth [13],growth [14],growth [15],growth [16],growth [17],growth [18],growth [19],growth [20]
O=C(Cn1cc(CN2CCN(c3ccnc4cc(Cl)ccc34)CC2)nn1)Nc1cccc([N+](=O)[O-])c1,99.1% (inactive),86.3% (inactive),71.9% (inactive),98% (inactive),71.4% (inactive),71.7% (inactive),84.8% (inactive),88% (inactive),101% (inactive),100% (inactive),68.8% (inactive),102% (inactive),64.8% (inactive),77.2% (inactive),84.6% (inactive),100% (inactive),88.7% (inactive),98.3% (inactive),103% (inactive),
CCOC(=O)C(=Cc1ccc(C#N)cc1)C(=O)OCC,55.5% (inactive),-36.3% (active),104% (inactive),81.6% (inactive),58.3% (inactive),-24.6% (active),53.2% (inactive),0.647% (active),4.69% (active),43.8% (inactive),3.59% (active),-10.9% (active),16.3% (inactive),-62.5% (active),28.1% (inactive),95.3% (inactive),-49.9% (active),14.6% (inactive),27% (inactive),
CSc1nnc(-c2cc3c([nH]c4ccccc43)c(-c3cccc(O)c3)n2)n1-c1ccc(C)cc1,70.9% (inactive),57.6% (inactive),44.9% (inactive),11.4% (inactive),21.3% (inactive),-2.1% (active),29.4% (inactive),37.8% (inactive),76.5% (inactive),62.8% (inactive),10.2% (inactive),42% (inactive),25.7% (inactive),2.76% (active),48.7% (inactive),15% (inactive),32.3% (inactive),42.5% (inactive),6.07% (active),
O=C(/C=C/c1cccs1)Nc1ncc(Cc2ccc(Cl)c(Cl)c2)s1,91.4% (inactive),86% (inactive),61.5% (inactive),48% (inactive),78.1% (inactive),38.9% (inactive),59.4% (inactive),75.2% (inactive),51.4% (inactive),59.5% (inactive),35.2% (inactive),53.1% (inactive),82.9% (inactive),72.8% (inactive),67.9% (inactive),30.2% (inactive),65.1% (inactive),90.8% (inactive),29% (inactive),
CCOc1ccc(N2C(N)=NC(N)=NC2(C)C)cc1,47.6% (inactive) and 83.8% (inactive),,26.6% (inactive) and 84.5% (inactive),13.7% (inactive) and 104% (inactive),10.3% (inactive) and 72.5% (inactive),-7.67% (active) and 90.1% (inactive),19.5% (inactive) and 44.8% (inactive),56.5% (inactive) and 84.2% (inactive),-32.6% (active) and 83% (inactive),15.3% (inactive) and 104% (inactive),10% (inactive) and 72.3% (inactive),25.3% (inactive) and 91.9% (inactive),49.5% (inactive) and 102% (inactive),-4.94% (active) and 98.1% (inactive),42.1% (inactive) and 97.5% (inactive),-31.9% (active) and 95.8% (inactive),-29.1% (active) and 92.4% (inactive),19.3% (inactive) and 72.1% (inactive),24.2% (inactive) and 89.3% (inactive),45.2% (inactive) and 99.4% (inactive)
CC(C)(C)c1cc(NC(=O)Nc2ccc(-c3cn4c(n3)sc3cc(OCCN5CCOCC5)ccc34)cc2)no1,23.9% (inactive) and 42.6% (inactive),17.8% (inactive),35.7% (inactive) and -26.2% (active),-10.7% (active) and 10.4% (inactive),-2.21% (active) and -1.85% (active),-3.14% (active) and 10.6% (inactive),28.3% (inactive) and 17.3% (inactive),-9.92% (active) and 7.85% (active),10.7% (inactive) and -43.9% (active),35.5% (inactive) and 45.5% (inactive),11.9% (inactive) and 33.9% (inactive),28.9% (inactive) and 20.2% (inactive),43.3% (inactive) and 35.6% (inactive),-6.16% (active) and -13.6% (active),37.2% (inactive) and 22.8% (inactive),-58.7% (active) and 16.4% (inactive),-83.3% (active) and 13.6% (inactive),4.5% (active) and -6.8% (active),37.4% (inactive) and 24% (inactive),
Cc1nnc(NS(=O)(=O)c2ccc(N=Nc3ccc(N)nc3N)cc2)s1,100% (inactive) and 110% (inactive),111% (inactive) and 110% (inactive),113% (inactive),110% (inactive) and 112% (inactive),95.5% (inactive),96.7% (inactive),97.1% (inactive) and 112% (inactive),102% (inactive) and 99.8% (inactive),110% (inactive),118% (inactive) and 105% (inactive),105% (inactive),110% (inactive),95.7% (inactive) and 112% (inactive),134% (inactive) and 136% (inactive),115% (inactive) and 106% (inactive),127% (inactive) and 102% (inactive),110% (inactive) and 103% (inactive),105% (inactive) and 117% (inactive),101% (inactive) and 108% (inactive),
NS(=O)(=O)OCC1OC(n2cnc3cncnc32)C(O)C1O (stereo unspecified),6.16% [0.1 µM] (active) and 3.98% [0.1 µM] (active),16.8% [0.1 µM] (inactive),-21.5% [0.1 µM] (active) and -12.7% [0.1 µM] (active),2.5% [0.1 µM] (active) and 0.409% [0.1 µM] (active),10.2% [0.1 µM] (inactive) and 3.58% [0.1 µM] (active),2.73% [0.1 µM] (active) and -11.8% [0.1 µM] (active),11.1% [0.1 µM] (inactive) and 13.4% [0.1 µM] (inactive),8.57% [0.1 µM] (active) and 11.9% [0.1 µM] (inactive),32.2% [0.1 µM] (inactive) and 27.1% [0.1 µM] (inactive),13.2% [0.1 µM] (inactive),9.29% [0.1 µM] (active) and 7.85% [0.1 µM] (active),81.6% [0.1 µM] (inactive) and 50.7% [0.1 µM] (inactive),-25.1% [0.1 µM] (active) and -14.3% [0.1 µM] (active),11.7% [0.1 µM] (inactive) and 1.25% [0.1 µM] (active),9.46% [0.1 µM] (active) and 13.5% [0.1 µM] (inactive),24% [0.1 µM] (inactive),-2.66% [0.1 µM] (active) and -4.82% [0.1 µM] (active),60.8% [0.1 µM] (inactive) and 58.2% [0.1 µM] (inactive),31.1% [0.1 µM] (inactive) and 16.6% [0.1 µM] (inactive),
Cc1ccc(NC(=O)c2sc3nc(C)c(C(=O)c4ccccc4)cc3c2N)cc1,96.2% (inactive),99.9% (inactive),90.7% (inactive),65.7% (inactive),80% (inactive),88.2% (inactive),44.1% (inactive),91.9% (inactive),98.5% (inactive),95.4% (inactive),55.7% (inactive),87.6% (inactive),92% (inactive),98.8% (inactive),91.1% (inactive),73.1% (inactive),94.8% (inactive),94.9% (inactive),82.7% (inactive),
Nc1ncc(-c2ccc3ncnc(N4CCc5ccc(Cl)cc54)c3c2)cc1C(F)(F)F,35.4% (inactive),20.5% (inactive),17.3% (inactive),18.1% (inactive),-7.6% (active),14.1% (inactive),13.5% (inactive),8.59% (active),7.3% (active),17.6% (inactive),30.5% (inactive),-0.57% (active),21.8% (inactive),-38.8% (active),22.4% (inactive),19.3% (inactive),2.93% (active),29.3% (inactive),26.7% (inactive),
Cc1ccc(S(=O)(=O)Nc2cc(Sc3ccccc3)c(O)c3ccccc23)cc1,58% (inactive),96% (inactive),112% (inactive),105% (inactive),18.2% (inactive),81% (inactive),90.3% (inactive),104% (inactive),108% (inactive),84.3% (inactive),41.1% (inactive),77.7% (inactive),-1.57% (active),105% (inactive),65.8% (inactive),96.8% (inactive),92.9% (inactive),62.8% (inactive),107% (inactive),
COC(=O)c1c2c(c(C)[n+]([O-])c1C)C(=O)C(NCCN1CCOCC1)=CC2=O,59.7% (inactive),103% (inactive),101% (inactive),55.4% (inactive),146% (inactive),87.5% (inactive),91.3% (inactive),89.9% (inactive),6.73% (active),84.3% (inactive),75.6% (inactive),-13.2% (active),70.8% (inactive),96.3% (inactive),79.3% (inactive),82.7% (inactive),89.5% (inactive),48.4% (inactive),62.9% (inactive),
CCOc1nc(-c2ccccc2)cc2c(O)c(C(=O)N/N=C/c3ccc(N(C)C)cc3)[nH]c(=O)c12,107% (inactive),97.1% (inactive),65.2% (inactive),106% (inactive),99.9% (inactive),80.4% (inactive),107% (inactive),112% (inactive),229% (inactive),120% (inactive),105% (inactive),135% (inactive),98.8% (inactive),123% (inactive),104% (inactive),111% (inactive),99.7% (inactive),125% (inactive),119% (inactive),
O=C(NNc1ccccc1)c1ccccc1,98.2% (inactive) and 95.8% (inactive),93% (inactive) and 105% (inactive),99.1% (inactive) and 47.3% (inactive),85.1% (inactive),102% (inactive) and 95.2% (inactive),48.1% (inactive),72.5% (inactive) and 64.1% (inactive),86.1% (inactive) and 64.6% (inactive),95% (inactive) and 65.3% (inactive),98.1% (inactive) and 71.3% (inactive),18% (inactive) and 19.8% (inactive),99.2% (inactive),70.6% (inactive) and 53.6% (inactive),123% (inactive),78.9% (inactive) and 58.7% (inactive),64.5% (inactive),95.1% (inactive) and 96.7% (inactive),56.8% (inactive) and 81.2% (inactive),53.9% (inactive) and 38.5% (inactive),
